Records with an inconclusive call do not appear. Calls of active or inactive are those of the source. Unless noted, calls follow the shape of the dose curve; as a rule, active = well fitted curve in the direction sought with a large enough effect in the repeat runs; inconclusive = weak or mixed curves; inactive = no such curve, though single readings can be large; an effect the other way counts as inactive or inconclusive.
Legend:
[1] = qHTS assay to identify small molecule antagonists of the TGF-beta/Smad signaling pathway - cell viability counter screen (AID 1346824); also: nearly all actives have a fitted effect of over 50% in size
In short: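 SBE-bla HEK 293T cells were plated overnight at 37 C, then given compounds in DMSO plus TGF-beta1 (added as 0.25 ng/mL solution) for 5 hr. After the bla read, CellTiter-Glo was added to the same wells and luminescence read after 30 min at room temperature.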

[2] = qHTS assay to identify small molecule agonists of the TGF-beta/Smad signaling pathway - cell viability counter screen (AID 1346829); also: top concentration of the series differs between compounds; nearly all actives have a fitted effect of over 45% in size
In short: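 After overnight seating at 37 C and 5% CO2, reporter cells got compounds for 5 hr and FRET substrate for 2 hr; cell viability then came from CellTiter-Glo luminescence.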

[3] = qHTS assay to identify small molecule agonists of the TGF-beta/Smad signaling pathway (AID 1346859; active = well fitted activation curve with a large enough effect in the signal ratio in the repeat runs, not every such curve was filed as active; the % refers to the signal ratio; also: series mostly up to about 77 µM)
In short: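 SBE-bla HEK293T cells plated overnight, then compound exposure for 5 h at 37 C. Beta-lactamase reporter read with LiveBLAzer B/G FRET substrate after 2 h at room temperature, fluorescence at 405 nm excitation, 460/530 nm emission.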

[4] = target: Thyrotropin-releasing hormone receptor (Homo sapiens) (UniProt P34981); test: qHTS assay to identify small molecule antagonists of the thyrotropin-releasing hormone receptor (TRHR) signaling pathway (AID 1346877; active = well fitted inhibition curve with a large enough effect in the repeat runs, not every such curve was filed as active; also: series mostly up to about 51 µM)
In short: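 Intracellular calcium fluorescence, read kinetically every second over 3 min, reports TRH-evoked signalling in HEK293 cells carrying TRHR. Test compounds were added 5 min ahead of a 1 nM TRH challenge.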

[5] = target: Thyrotropin-releasing hormone receptor (Homo sapiens) (UniProt P34981); test: qHTS assay to identify small molecule agonists of the thyrotropin-releasing hormone receptor (TRHR) signaling pathway (AID 1346891; calls by dose curve; also: series mostly up to about 58 µM)
In short: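 HEK293 cells expressing TRHR plated 18 h at 37 C/5% CO2, calcium dye-loaded 2 h at 37 C, then compound added (agonist mode); kinetic calcium fluorescence read 3 min at 1 s intervals; 15 concentrations in triplicate.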

[6] = Human pregnane X receptor (PXR) small molecule agonists, qHTS cell viability counter screen (AID 1346977); also: nearly all actives have a fitted effect of over 50% in size
In short: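 PXR-Luc HepG2 cells (2,000/well, 5% charcoal-stripped FBS) preincubated 5 hr, then exposed to compounds 24 hr at 37 C. Viability read in the same wells by CellTiter-Fluor fluorescence, reagent added at 23 hr, 1 hr incubation.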

[7] = Caspase-3/7 induction in HepG2 cells by small molecules, qHTS assay (AID 1346978); also: nearly all actives have a fitted effect of over 15% in size
In short: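 Wild-type HepG2 cells (2,000/well) were settled 5 h at 37 C, 5% CO2, then exposed to compounds in DMSO for 17 h. Caspase-3/7 activity was read by luminescence 30 min after adding Caspase-Glo 3/7 reagent at room temperature.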

[8] = Caspase-3/7 induction in CHO-K1 cells by small molecules, qHTS assay (AID 1346980); also: nearly all actives have a fitted effect of over 15% in size
In short: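 Wild-type cells were seeded at 1,500 per well and settled 5 hr at 37 C, 5% CO2, then exposed to DMSO-dissolved compounds for 17 hr. Caspase-Glo 3/7 reagent was added, and luminescence was read after 30min at room temperature.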

[9] = target: Nuclear receptor subfamily 1 group I member 2 (Homo sapiens) (UniProt O75469); test: Human pregnane X receptor (PXR) small molecule agonists, qHTS assay (AID 1346982); also: nearly all actives have a fitted effect of over 35% in size; also: potency is read from the fitted curve at half-maximal effect
In short: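 Luciferase signal from ONE-Glo (30 min, room temperature) measured activation of hPXR-driven CYP3A4 reporter expression in PXR-Luc HepG2 cells treated with compounds for 24 hr at 37 C.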

[10] = target: Cytochrome P450 2D6 (Homo sapiens) (UniProt P10635); test: Cytochrome P450 Family 2 Subfamily D Member 6 (CYP2D6) small molecule antagonists: luciferase reporter qHTS assay (AID 1671196); also: series mostly up to about 120 µM; nearly all actives have a fitted effect of over 50% in size
In short: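 Read-out is luminescence from luciferin formed by CYP2D6 turnover of a proluciferin substrate, recorded as relative luminescence units. Reactions ran 1 h at room temperature after NADPH regeneration solution was added.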

[11] = target: Cytochrome P450 2C19 (Homo sapiens) (UniProt P33261); test: Cytochrome P450 Family 2 Subfamily C Member 19 (CYP2C19) small molecule antagonists: luciferase reporter qHTS assay (AID 1671197); also: nearly all actives have a fitted effect of over 65% in size; also: potency is read from the fitted curve at half-maximal effect
In short: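 Inhibition of CYP2C19 was scored from loss of luminescence in a P450-Glo proluciferin substrate assay, NADPH-started and run 1 h at 37C, with ketoconazole as positive control.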

[12] = target: Cytochrome P450 2C9 (Homo sapiens) (UniProt P11712); test: Cytochrome P450 Family 2 Subfamily C Member 9 (CYP2C9) small molecule antagonists: luciferase reporter qHTS assay (AID 1671198); also: nearly all actives have a fitted effect of over 50% in size; also: potency is read from the fitted curve at half-maximal effect
In short: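 CYP2C9 activity was measured with a P450-Glo proluciferin substrate. Enzyme–substrate mix was held with compound for 10 min at room temperature, then NADPH regeneration solution was added for 1 h at 37C. Luciferin product was read as luminescence.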

[13] = target: Cytochrome P450 1A2 (Homo sapiens) (UniProt P05177); test: Cytochrome P450 Family 1 Subfamily A Member 2 (CYP1A2) small molecule antagonists: luciferase reporter qHTS assay (AID 1671199); also: nearly all actives have a fitted effect of over 50% in size; also: potency is read from the fitted curve at half-maximal effect
In short: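 P450-Glo CYP1A2, 1536-well qHTS: enzyme/proluciferin substrate + cpd (DMSO), 10 min RT; NADPH regen, 1 h RT; detection reagent, 20 min; luminescence, RLU.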

[14] = target: Voltage-gated inwardly rectifying potassium channel KCNH2 (Homo sapiens) (UniProt Q12809); test: Human Ether-a-go-go-Related Gene (hERG) channel small molecule antagonists: fluorescence cell-based qHTS assay (AID 1671200)
In short: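 hERG-U2OS cells plated overnight at 37 C, loaded with FluxOR II dye 1 h at RT in dark; after 10 min, thallium stimulus added. Fluorescence (480/540 nm) read kinetically for 2 min at 1 s intervals.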

[15] = target: Cytochrome P450 3A4 (Homo sapiens) (UniProt P08684); test: Cytochrome P450 Family 3 Subfamily A Member 4 (CYP3A4) small molecule antagonists: luciferase reporter qHTS assay (AID 1671201); also: nearly all actives have a fitted effect of over 50% in size; also: potency is read from the fitted curve at half-maximal effect
In short: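 P450-Glo CYP3A4 luminescent assay: compounds preincubated 10 min at room temperature with enzyme and proluciferin substrate, NADPH regeneration added, 1 h room-temperature reaction, stopped with luciferin detection reagent; luminescence read after 20 min. Ketoconazole positive control.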

[16] = Caspase-3/7 induction in CHO-K1 cells by small molecules, qHTS cell viability counter screen (AID 1346979); also: nearly all actives have a fitted effect of over 35% in size
In short: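 Wild-type CHO-K1 cells (1,500/well) treated with compound after 5 h plating; after 16 h at 37C, viability read as CellTiter-Fluor fluorescence following 1 h reagent incubation, in the same wells as the caspase read.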

[17] = Caspase-3/7 induction in HepG2 cells by small molecules, qHTS cell viability counter screen (AID 1346981); also: series mostly up to about 92 µM; nearly all actives have a fitted effect of over 30% in size
In short: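 HepG2, WT, 2,000 cells/well; 5 hr pre-incubation 37 C/5% CO2; compound pin-transferred from DMSO; 16 hr exposure; CellTiter-Fluor, 1 hr; fluorescence read.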

[18] = target: Nuclear receptor subfamily 1 group I member 2 (Homo sapiens) (UniProt O75469); test: CYP3A4 induction through human pregnane X receptor (PXR) by small molecules, qHTS assay (AID 1346984); also: nearly all actives have a fitted effect of over 40% in size
In short: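 Luminescence readout: luciferase signal after One-Glo (30 min, room temperature), following 3 h at 37C with 3uM final Luciferin-IPA P450 substrate. Cells were DPX-2 (HepG2, PXR/CYP3A4-luc co-transfected) dosed for 24 h.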

[19] = target: Nuclear receptor subfamily 1 group I member 2 (Homo sapiens) (UniProt O75469); test: Human pregnane X receptor (PXR) activation by small molecules, qHTS assay (AID 1346985); also: nearly all actives have a fitted effect of over 40% in size
In short: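 DPX-2 cells (HepG2 co-transfected with a PXR response element and a CYP3A4-promoter luciferase construct) were seeded at 2,000 per well, rested 5 hr at 37C, then exposed to DMSO-dissolved compounds for 24 hr. Activation was read as luciferase luminescence.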

Measured: Potency

Cytochrome P450 3A4 (Homo sapiens), sequence (P08684 whole entry, looked up): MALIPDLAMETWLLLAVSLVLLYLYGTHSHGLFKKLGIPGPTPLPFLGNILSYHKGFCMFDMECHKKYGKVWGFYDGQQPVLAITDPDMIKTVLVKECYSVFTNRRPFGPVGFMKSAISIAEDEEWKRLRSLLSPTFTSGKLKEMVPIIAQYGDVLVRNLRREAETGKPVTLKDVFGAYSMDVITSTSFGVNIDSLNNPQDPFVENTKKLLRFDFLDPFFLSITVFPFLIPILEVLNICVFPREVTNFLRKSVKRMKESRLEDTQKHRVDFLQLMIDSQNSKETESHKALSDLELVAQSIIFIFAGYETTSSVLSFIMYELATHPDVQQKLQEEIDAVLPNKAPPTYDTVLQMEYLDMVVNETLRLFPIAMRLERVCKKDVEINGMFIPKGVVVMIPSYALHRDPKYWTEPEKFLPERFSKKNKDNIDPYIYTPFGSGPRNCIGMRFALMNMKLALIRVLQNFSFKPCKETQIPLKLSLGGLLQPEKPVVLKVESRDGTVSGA
Voltage-gated inwardly rectifying potassium channel KCNH2 (Homo sapiens), sequence (Q12809 whole entry, looked up): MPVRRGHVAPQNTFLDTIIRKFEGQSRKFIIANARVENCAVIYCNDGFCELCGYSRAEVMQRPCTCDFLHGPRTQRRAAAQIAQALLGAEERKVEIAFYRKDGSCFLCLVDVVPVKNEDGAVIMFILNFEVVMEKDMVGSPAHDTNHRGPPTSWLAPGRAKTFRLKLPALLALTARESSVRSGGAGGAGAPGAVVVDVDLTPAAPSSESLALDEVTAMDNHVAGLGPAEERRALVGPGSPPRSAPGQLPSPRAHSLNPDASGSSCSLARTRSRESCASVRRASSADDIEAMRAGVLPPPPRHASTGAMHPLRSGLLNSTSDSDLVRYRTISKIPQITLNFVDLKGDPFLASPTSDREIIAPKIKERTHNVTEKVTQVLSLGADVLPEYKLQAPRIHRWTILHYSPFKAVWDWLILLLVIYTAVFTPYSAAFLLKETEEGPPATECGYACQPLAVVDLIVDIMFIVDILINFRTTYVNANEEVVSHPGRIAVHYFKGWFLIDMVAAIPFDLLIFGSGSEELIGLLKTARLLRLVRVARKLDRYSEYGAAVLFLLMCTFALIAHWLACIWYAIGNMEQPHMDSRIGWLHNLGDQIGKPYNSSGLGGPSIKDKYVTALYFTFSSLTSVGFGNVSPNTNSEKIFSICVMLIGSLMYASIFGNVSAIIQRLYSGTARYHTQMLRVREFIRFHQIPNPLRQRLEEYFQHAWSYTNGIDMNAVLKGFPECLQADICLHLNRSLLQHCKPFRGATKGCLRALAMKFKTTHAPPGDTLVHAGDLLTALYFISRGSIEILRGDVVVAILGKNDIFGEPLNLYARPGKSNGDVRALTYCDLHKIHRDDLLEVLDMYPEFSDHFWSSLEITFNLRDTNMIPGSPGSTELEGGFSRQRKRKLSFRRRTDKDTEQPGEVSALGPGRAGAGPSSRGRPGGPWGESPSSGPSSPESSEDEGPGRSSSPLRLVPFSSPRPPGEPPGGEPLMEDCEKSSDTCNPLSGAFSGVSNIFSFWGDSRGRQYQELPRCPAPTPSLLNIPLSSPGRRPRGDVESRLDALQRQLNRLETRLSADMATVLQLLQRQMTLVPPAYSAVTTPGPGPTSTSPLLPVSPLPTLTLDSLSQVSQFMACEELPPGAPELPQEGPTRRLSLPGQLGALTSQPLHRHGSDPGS
Cytochrome P450 1A2 (Homo sapiens), sequence (P05177 whole entry, looked up): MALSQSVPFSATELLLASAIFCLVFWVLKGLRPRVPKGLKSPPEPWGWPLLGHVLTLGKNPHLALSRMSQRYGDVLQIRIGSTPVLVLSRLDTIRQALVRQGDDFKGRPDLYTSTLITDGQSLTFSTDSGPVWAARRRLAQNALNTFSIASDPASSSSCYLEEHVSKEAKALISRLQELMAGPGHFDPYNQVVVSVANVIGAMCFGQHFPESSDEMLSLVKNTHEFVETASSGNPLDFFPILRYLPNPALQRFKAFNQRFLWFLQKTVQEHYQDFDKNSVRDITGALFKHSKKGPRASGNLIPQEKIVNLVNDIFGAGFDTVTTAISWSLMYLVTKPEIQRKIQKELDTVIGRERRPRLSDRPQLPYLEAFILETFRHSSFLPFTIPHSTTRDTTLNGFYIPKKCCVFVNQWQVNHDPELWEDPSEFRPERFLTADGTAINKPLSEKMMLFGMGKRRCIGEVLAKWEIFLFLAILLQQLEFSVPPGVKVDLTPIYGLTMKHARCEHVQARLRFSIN
Cytochrome P450 2D6 (Homo sapiens), sequence (P10635 whole entry, looked up): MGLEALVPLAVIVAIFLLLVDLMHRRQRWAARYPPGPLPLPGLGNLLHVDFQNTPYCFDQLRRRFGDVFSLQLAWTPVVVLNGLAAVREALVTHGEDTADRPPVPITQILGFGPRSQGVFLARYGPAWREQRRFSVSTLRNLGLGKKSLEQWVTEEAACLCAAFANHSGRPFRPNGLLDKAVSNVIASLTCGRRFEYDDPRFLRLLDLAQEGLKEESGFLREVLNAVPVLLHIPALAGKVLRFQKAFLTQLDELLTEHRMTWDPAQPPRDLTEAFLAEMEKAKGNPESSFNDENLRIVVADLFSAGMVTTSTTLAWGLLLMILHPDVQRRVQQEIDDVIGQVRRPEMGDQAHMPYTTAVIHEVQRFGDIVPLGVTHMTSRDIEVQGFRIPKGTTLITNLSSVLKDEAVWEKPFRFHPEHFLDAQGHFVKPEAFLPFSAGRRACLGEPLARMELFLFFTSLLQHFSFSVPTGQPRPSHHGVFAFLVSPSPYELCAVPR
Cytochrome P450 2C19 (Homo sapiens), sequence (P33261 whole entry, looked up): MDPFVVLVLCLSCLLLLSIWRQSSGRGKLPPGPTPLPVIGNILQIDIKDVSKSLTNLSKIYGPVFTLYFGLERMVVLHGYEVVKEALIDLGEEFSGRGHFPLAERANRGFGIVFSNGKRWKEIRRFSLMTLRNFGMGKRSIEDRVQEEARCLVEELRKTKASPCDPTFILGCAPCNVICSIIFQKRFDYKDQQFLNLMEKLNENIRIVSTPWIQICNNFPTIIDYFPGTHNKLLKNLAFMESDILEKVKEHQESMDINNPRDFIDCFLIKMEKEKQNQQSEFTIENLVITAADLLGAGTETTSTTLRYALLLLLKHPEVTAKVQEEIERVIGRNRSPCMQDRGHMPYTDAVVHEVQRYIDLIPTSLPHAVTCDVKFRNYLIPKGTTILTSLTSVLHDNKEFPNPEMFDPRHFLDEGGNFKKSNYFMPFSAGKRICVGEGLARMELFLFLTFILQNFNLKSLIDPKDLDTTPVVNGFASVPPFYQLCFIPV
Thyrotropin-releasing hormone receptor (Homo sapiens), sequence (P34981 whole entry, looked up): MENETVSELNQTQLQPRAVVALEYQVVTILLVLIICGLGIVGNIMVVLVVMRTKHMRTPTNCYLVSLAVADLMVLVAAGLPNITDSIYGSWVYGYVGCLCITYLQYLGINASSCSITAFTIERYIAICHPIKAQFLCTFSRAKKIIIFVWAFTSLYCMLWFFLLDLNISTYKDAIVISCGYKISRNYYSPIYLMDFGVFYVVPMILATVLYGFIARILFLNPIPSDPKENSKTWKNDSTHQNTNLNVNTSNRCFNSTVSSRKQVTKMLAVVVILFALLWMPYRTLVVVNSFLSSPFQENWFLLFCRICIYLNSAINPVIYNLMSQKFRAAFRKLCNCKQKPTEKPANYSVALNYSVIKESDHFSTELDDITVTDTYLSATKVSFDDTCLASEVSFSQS
Nuclear receptor subfamily 1 group I member 2 (Homo sapiens), sequence (O75469 whole entry, looked up): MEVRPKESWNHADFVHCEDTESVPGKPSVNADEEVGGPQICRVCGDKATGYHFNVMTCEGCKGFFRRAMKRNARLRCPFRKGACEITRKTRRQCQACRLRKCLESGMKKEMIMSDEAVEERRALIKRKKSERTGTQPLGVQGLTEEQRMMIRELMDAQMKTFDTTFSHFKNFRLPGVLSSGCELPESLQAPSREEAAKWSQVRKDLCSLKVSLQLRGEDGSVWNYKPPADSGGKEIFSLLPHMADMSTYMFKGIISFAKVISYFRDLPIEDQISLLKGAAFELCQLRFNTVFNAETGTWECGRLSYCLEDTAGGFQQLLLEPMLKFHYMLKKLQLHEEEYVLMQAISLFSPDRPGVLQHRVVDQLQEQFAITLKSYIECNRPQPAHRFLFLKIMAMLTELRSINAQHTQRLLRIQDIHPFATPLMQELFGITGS
Cytochrome P450 2C9 (Homo sapiens), sequence (P11712 whole entry, looked up): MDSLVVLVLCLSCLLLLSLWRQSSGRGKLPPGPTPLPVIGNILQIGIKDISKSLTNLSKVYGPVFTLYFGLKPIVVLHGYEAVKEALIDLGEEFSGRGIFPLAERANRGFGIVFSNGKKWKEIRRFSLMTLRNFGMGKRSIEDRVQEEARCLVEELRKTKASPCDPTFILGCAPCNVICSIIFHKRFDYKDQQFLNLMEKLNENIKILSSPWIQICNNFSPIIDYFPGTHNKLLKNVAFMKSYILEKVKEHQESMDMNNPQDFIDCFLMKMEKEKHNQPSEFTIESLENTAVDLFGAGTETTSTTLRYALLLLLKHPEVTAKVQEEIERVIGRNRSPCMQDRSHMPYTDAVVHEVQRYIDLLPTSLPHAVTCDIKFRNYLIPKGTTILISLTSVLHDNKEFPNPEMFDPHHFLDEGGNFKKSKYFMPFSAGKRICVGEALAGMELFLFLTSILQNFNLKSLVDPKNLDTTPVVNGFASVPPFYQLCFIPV

O=C(O)CNC(=O)CNC(=O)CNC(=O)CSC(=O)c1ccccc1
not listed: [16] | [17] | [18] | [19]
inactive: all other assays above

NCCOCCN
active: [11] 71 µM | [13] 17.8 µM
not listed: [10] | [17] | [18] | [19]
inactive: all other assays above

CC(=O)C1C(=O)C=C(C)OC1=O (stereo not given)
not listed: [10] | [12] | [13] | [18] | [19]
inactive: all other assays above

C=Cc1ccc(C(C)(C)C)cc1
not listed: [17] | [18] | [19]
inactive: all other assays above

CCOC(=O)CC1(C)OCC(C)O1 (stereo not given)
not listed: [10] | [17] | [18] | [19]
inactive: all other assays above

O=C(O)CSCC(=O)NC1CCSC1=O (stereo not given)
not listed: [7] | [15] | [18] | [19]
inactive: all other assays above

ONc1ccccc1
active: [11] 88.5 µM | [13] 14 µM
not listed: [9] | [12] | [18] | [19]
inactive: all other assays above

CCO[Si](CC)(OCC)OCC
active: [9] 15.4 µM | [15] 7.1 µM
not listed: [10] | [12] | [18] | [19]
inactive: all other assays above

[O-][n+]1cccc(/C(Cl)=N/OC[C@@H](O)CN2CCCCC2)c1
not listed: [10] | [11] | [14] | [15] | [18] | [19]
inactive: all other assays above

CC(C)CO
not listed: [10] | [11] | [14] | [15] | [18] | [19]
inactive: all other assays above

O=Cc1cc2ccccc2o1
active: [13] 31.7 µM
not listed: [11] | [15] | [17] | [18] | [19]
inactive: all other assays above

Cc1c(NC(=O)c2cccnc2)c(=O)n(-c2ccccc2)n1C
not listed: [7] | [11] | [13]
inactive: all other assays above

CC1c2ccccc2CN1NC(=O)c1ccc(Cl)c(S(N)(=O)=O)c1 (stereo not given)
not listed: [10] | [11] | [12] | [18] | [19]
inactive: all other assays above

OCC(O)CN1CCN(c2ccccc2)CC1 (stereo not given)
not listed: [10] | [11] | [14] | [18] | [19]
inactive: all other assays above

CC1(C)Cc2cccc(N)c2O1
active: [9] 34.4 µM | [11] 17.8 µM | [12] 11.2 µM | [15] 7.96 µM
not listed: [10] | [13] | [18] | [19]
inactive: all other assays above

O=C(CCCCC(=O)Nc1c(I)cc(I)c(C(=O)O)c1I)Nc1c(I)cc(I)c(C(=O)O)c1I
not listed: [16] | [17] | [18] | [19]
inactive: all other assays above

C/C(CC(C)C)=N\O
not listed: [7] | [18] | [19]
inactive: all other assays above
